Test results: PubChem BioAssay AID1159580 (chemical genetic matrix, 2015)
Values joined by “and” are separate entries in the source; they are usually repeats but may differ in a detail not shown here. Equal values may be shown once. Hit rate of the full screen: of about 5,500 compounds, about 2,000 (36%) were called active. Roughly 18% stayed inconclusive and do not appear here. Rule as the data show it: active = normalized growth mostly below about 0.91 (no sharp cut-off); inconclusive = no clear call, values can overlap the other calls; inactive = mostly above about 0.92. The list shows a part of the results.

Assay: chemical genetic growth profiling, strain panel (AID 1159580);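 also: tested at 20 µM; growth read once vehicle control cultures reached saturation at 30 °C; 1 = growth at the plate median or of vehicle wells; lower values mean less growth of the strain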
Conditions: S. cerevisiae deletion strains, growth OD

Measured: normalized growth

C[C@H](COc1ccccc1)N[C@H](C)[C@H](O)c1ccc(O)cc1
inactive: locus YAL021C, strain ccr4, stronger effect = lower value 0.964 | locus YAL026C, strain drs2, stronger effect = lower value 0.974 | locus YAL030W, strain snc1, stronger effect = lower value 0.999 | locus YBL061C, strain skt5, stronger effect = lower value 1.01 | locus YBR009C, strain hhf1, stronger effect = lower value 1 | locus YBR021W, strain FUR4, stronger effect = lower value 0.986 | locus YBR023C, strain chs3, stronger effect = lower value 0.981 | locus YBR171W, strain sec66, stronger effect = lower value 0.997 | locus YBR229C, strain ROT2, stronger effect = lower value 0.995 | locus YBR231C, strain swc5, stronger effect = lower value 0.988 | locus YBR279W, strain paf1, stronger effect = lower value 0.982 | locus YCL011C, strain gbp2, stronger effect = lower value 1 | locus YCL016C, strain dcc1, stronger effect = lower value 0.979 | locus YCL029C, strain bik1, stronger effect = lower value 0.996 | locus YCL061C, strain MRC1, stronger effect = lower value 0.986 | locus YCL069W, strain vba3, stronger effect = lower value 0.997 | locus YCR088W, strain abp1, stronger effect = lower value 0.998 | locus YDL005C, strain med2, stronger effect = lower value 0.999 | locus YDL035C, strain GPR1, stronger effect = lower value 1.03 | locus YDL040C, strain nat1, stronger effect = lower value 0.994 | locus YDL074C, strain BRE1, stronger effect = lower value 1.03 | locus YDL101C, strain DUN1, stronger effect = lower value 1 | locus YDL185W, strain tfp1, stronger effect = lower value 0.992 | locus YDL192W, strain arf1, stronger effect = lower value 0.998 | locus YDR001C, strain nth1, stronger effect = lower value 0.992 | locus YDR069C, strain doa4, stronger effect = lower value 0.998 | locus YDR101C, strain arx1, stronger effect = lower value 1.01 | locus YDR137W, strain rgp1, stronger effect = lower value 0.963 | locus YDR150W, strain NUM1, stronger effect = lower value 1 | locus YDR159W, strain sac3, stronger effect = lower value 0.99 | locus YDR162C, strain NBP2, stronger effect = lower value 1 | locus YDR195W, strain ref2 0.993 | locus YDR297W, strain sur2, stronger effect = lower value 0.99 | locus YDR318W, strain mcm21, stronger effect = lower value 0.994 | locus YDR334W, strain swr1, stronger effect = lower value 0.996 | locus YDR335W, strain msn5, stronger effect = lower value 1 | locus YDR388W, stronger effect = lower value 0.997 | locus YDR392W, strain spt3, stronger effect = lower value 0.952 | locus YDR502C, strain sam2, stronger effect = lower value 1.01 | locus YEL003W, strain gim4, stronger effect = lower value 1 | locus YEL037C, strain rad23, stronger effect = lower value 0.997 | locus YEL061C, strain CIN8 (second series), stronger effect = lower value 0.996 | locus YEL061C, strain CIN8, stronger effect = lower value 1 | locus YER015W, strain faa2, stronger effect = lower value 1 | locus YER016W, strain bim1, stronger effect = lower value 1.01 | locus YER110C, stronger effect = lower value 0.975 | locus YER111C, strain swi4, stronger effect = lower value 0.988 | locus YER155C, strain BEM2 (second series), stronger effect = lower value 0.983 | locus YER155C, strain BEM2, stronger effect = lower value 0.986 | locus YER167W, strain BCK2, stronger effect = lower value 0.985 | locus YFR010W, strain ubp6, stronger effect = lower value 0.996 | locus YGL078C, strain dbp3, stronger effect = lower value 0.98 | locus YGL086W, strain mad1, stronger effect = lower value 1.01 | locus YGL167C, strain pmr1, stronger effect = lower value 1 | locus YGL173C, strain kem1, stronger effect = lower value 1 | locus YGL227W, strain vid30, stronger effect = lower value 0.986 | locus YGL240W, strain doc1, stronger effect = lower value 0.988 | locus YGL248W, strain PDE1, stronger effect = lower value 0.993 | locus YGL253W, strain hxk2, stronger effect = lower value 1.01 | locus YGR078C, strain PAC10, stronger effect = lower value 1.01 | locus YGR135W, strain pre9, stronger effect = lower value 0.942 | locus YGR252W, strain gcn5, stronger effect = lower value 0.988 | locus YHR013C, strain ard1, stronger effect = lower value 0.969 | locus YHR027C, strain rpn1, stronger effect = lower value 0.997 | locus YHR030C, strain SLT2, stronger effect = lower value 0.993 and 1 | locus YHR079C, strain IRE1 (second series), stronger effect = lower value 0.991 | locus YHR079C, strain IRE1, stronger effect = lower value 0.985 | locus YHR094C, strain hxt1, stronger effect = lower value 0.974 | locus YHR129C, strain ARP1, stronger effect = lower value 0.992 | locus YHR142W, strain chs7, stronger effect = lower value 1 | locus YHR200W, strain rpn10, stronger effect = lower value 0.992 | locus YIL066C, strain RNR3, stronger effect = lower value 0.987 | locus YIL073C, strain SPO22, stronger effect = lower value 0.977 | locus YIL125W, strain kgd1, stronger effect = lower value 1 | locus YIR030C, strain dcg1, stronger effect = lower value 0.993 | locus YJL092W, strain hpr5, stronger effect = lower value 0.992 | locus YJL095W, strain BCK1 (second series), stronger effect = lower value 0.998 | locus YJL095W, strain BCK1, stronger effect = lower value 0.965 and 1 | locus YJL115W, strain asf1, stronger effect = lower value 0.996 | locus YJL129C, strain trk1, stronger effect = lower value 0.993 | locus YJL134W, strain LCB3, stronger effect = lower value 0.991 | locus YJL154C, strain vps35, stronger effect = lower value 0.998 | locus YJL164C, strain tpk1, stronger effect = lower value 0.996 | locus YJL166W, strain qcr8, stronger effect = lower value 0.989 | locus YJL168C, strain set2, stronger effect = lower value 0.99 | locus YJL187C, strain SWE1 (second series), stronger effect = lower value 0.985 | locus YJL187C, strain SWE1, stronger effect = lower value 1.01
